CYP2C19 act = human CYP2C19 activators, primary screen, biochemical, luminescence. 96,000 tested, under 10 active. activation factor at 5 µM. Cytochrome P450 2C19 (Homo sapiens), P33261. recombinant CYP2C19, luciferin-H EGE luminescence; hits give high values; 0 = fully inhibited enzyme, 1 = untreated enzyme;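 active = activation factor of at least 2 at 5 µM in the primary screen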;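 note: 0 = wells with 2.5 mM tranylcypromine and 1 = vehicle-only wells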
CYP2C9 inhib = blockers of cytochrome P450 2C9 activity – biochemical, luminescence, ADME assay, primary screen; 20% of 96,000 active; CYP2C9 Supersomes, luciferin-H conversion; P11712; inhibition, % at 5 µM;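 active = blocking of liver enzyme CYP2C9 beyond about 50% at 5 µM, limit read from the data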
EphB4 ephrin blk = EphB4-ephrin-B2 interaction antagonists, primary screen, biochemical, TNYL-RAW peptide probe, fluorescence polarization | 0.15% of 97,000 active | EphB4 LBD / TNYL-RAW-Alexa532 peptide | Ephrin type-B receptor 4 (Homo sapiens), P54760 | inhibition, % at 7 µM;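 active = inhibition above the screen-wide mean inhibition plus 3 SD, cut at about 15% in these data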;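 note: 0% = DMSO wells and 100% = excess unlabeled TNYL-RAW peptide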
CYP2C19 inhib = blockers of cytochrome P450 2C19 activity – biochemical, luminescence, ADME assay, primary screen; CYP2C19 Supersomes, luciferin-H EGE luminescence, 30 min; 21% of 96,000 active; AID 778, 2007; inhibition, % at 5 µM;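 active = CYP2C19 inhibition above a set limit at 5 µM in the primary screen, cut at about 50% in these data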;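 note: plate controls were negative control wells for no effect and 2.5 mM tranylcypromine positive control for full effect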
CYP2C9 activ = human CYP2C9 activators, primary screen, biochemical, luminescence. Cytochrome P450 2C9 (Homo sapiens), P11712. recombinant CYP2C9, luciferin-H conversion; hits give high values; factor 1 = untreated enzyme, 0 = blocked. activation factor at 5 µM. 1.4% of 96,000 active. AID 1024, 2008;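 active = activation factor of 2 or more for CYP2C9 at a 5 µM dose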;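 note: 0 = sulfaphenazole-blocked wells and 1 = vehicle-only wells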
The depositor's hits bear a star; . = not tested or not shown. Hits are enriched below; roughly 27% of the tested compounds scored in any of these assays.

SMILES | CYP2C19 act | CYP2C9 inhib | EphB4 ephrin blk | CYP2C19 inhib | CYP2C9 activ
C=CCNC(=O)NC(=S)c1ccccc1 | 0.7 | -1.9 | -5.1 | 34.7 | 1
Cc1ccc2[nH]c3c(c2c1)CN(C(=O)CN(C)CC1OCCO1)CC3 | 0.8 | -1.0 | 1.9 | 22.6 | 1
Cc1cc(C)nc(NS(=O)(=O)c2ccccc2)n1 | 1.2 | -17.9 | -2.6 | -17.6 | 1.2
CCOC(=O)c1ccc(NC(=O)CSc2nnc(-c3ccncc3)n2C)cc1 | 0.3 | 72.8* | -3.9 | 69.4* | 0.3
COC(=O)c1ccccc1NC(=O)CSc1ccc(C)cc1 | . | . | 3.5 | . | .
COc1ccc(-c2nc(NC(=O)Cn3ccc(C(F)(F)F)n3)sc2C)cc1 | 0.4 | 39.8 | 5.7 | 57.4* | 0.6
CN1CCN(c2ccccc2NC(=O)COc2ccccc2)CC1 | 1 | -2.6 | 0.4 | -2.8 | 1
Cc1nc2c(F)c(F)c(C(F)(F)F)c(F)c2[nH]1 | 0.4 | 26.8 | . | 60.9* | 0.7
CSCCC(NC(=O)C1CC1)c1nc2ccccc2[nH]1 (stereo not given) | 0.9 | 6.1 | 2.6 | 13.2 | 0.9
O=C(CN1C(=O)CCS(=O)(=O)c2ccccc21)Nc1ccc2c(c1)OCCO2 | . | . | 0.5 | . | .
O=C(CN1CCN(C(=O)c2cccs2)CC1)Nc1ccc(Br)cc1 | 0.5 | 18.7 | -5.6 | 45.6 | 0.8
CCN1C(=O)c2cccc3c(S(=O)(=O)NC(Cc4c[nH]c5ccccc45)C(=O)O)ccc1c23 (stereo not given) | 1 | -2.4 | -4.3 | 0.2 | 1
COc1ccc(N(CC(=O)N2CCc3ccccc32)S(=O)(=O)c2c(C)n[nH]c2C)cc1 | 0.6 | 76.4* | -2.4 | 40.0 | 0.2
CC(C)(C)c1ccc(OCC(=O)NCc2ccco2)cc1 | 0.8 | 31.0 | 3.4 | 15.0 | 0.7
c1ccc(-c2ccc(-c3nc(-c4cccnc4)no3)cc2)cc1 | 0.9 | 6.4 | . | 14.2 | 0.9
Nc1ccc2c(c1)C(=O)N(CC1CCCO1)C2=O (stereo not given) | 1.2 | -10.8 | -1.4 | -18.8 | 1.1
NC(=O)NC(Cc1ccccc1)C(=O)Nc1ccc(S(N)(=O)=O)cc1 (stereo not given) | 1 | -8.8 | -3.2 | -1.1 | 1.1
N#Cc1nc(COc2ccccc2Cl)oc1NCc1ccco1 | 0.8 | 43.5 | -6.1 | 20.4 | 0.6
O=c1[nH]c2c(s1)C=Nc1ccccc1N2 | 1.1 | -14.2 | . | -13.4 | 1.1
Cc1ccccc1OCCn1nc(C(=O)O)c2ccccc2c1=O | 0.5 | 47.1 | 4.4 | 53.6* | 0.5
NC(=O)C1CCN(C(=O)CSCc2ccccc2Cl)CC1 | 1 | 3.4 | 1.3 | -0.5 | 1
CCc1nc(SCC(=O)NCCc2ccccc2)c2oc3ccccc3c2n1 | 0.4 | 67.8* | 1.8 | 57.3* | 0.3
COC(=O)C1CCN(C(=O)COc2cc3sc(C)nc3c3sccc23)CC1 | 0.8 | -11.1 | -8.7 | 21.9 | 1.1
CCOC(=O)N1CCC(NS(=O)(=O)c2cc(Br)cnc2N)CC1 | 0.6 | 78.7* | 2.4 | 36.0 | 0.2
CC(Oc1ccccc1)C(=O)Nc1cccc(-c2nc3ccccc3[nH]2)c1 (stereo not given) | 0.2 | 98.4* | 3.0 | 79.4* | 0
SMILES | CYP2C19 act | CYP2C9 inhib | EphB4 ephrin blk | CYP2C19 inhib | CYP2C9 activ
Cc1ccc(C)c(S(=O)(=O)NCC(=O)Nc2sc3c(c2C(N)=O)CCC(C)C3)c1 (stereo not given) | 0.8 | -1.0 | 2.7 | 15.2 | 1
O=S(=O)(c1cnc[nH]1)N1CCCCCC1 | 1 | 23.4 | . | -0.9 | 0.8
COc1ccc(-n2c(N)c(C(=O)NCc3ccco3)c3nc4ccccc4nc32)cc1 | 0.9 | 18.2 | -3.0 | 5.5 | 0.8
COc1cc(/C=C2/SC(=NCc3ccccc3)N(Cc3ccccc3)C2=O)ccc1O | 1 | 49.8 | 4.4 | 4.7 | 0.5
Cc1cccc(N2CCN(C(=O)C(NS(=O)(=O)c3cccs3)c3ccccc3)CC2)c1C (stereo not given) | 0.8 | 1.5 | 1.9 | 22.0 | 1
CCc1ccccc1N(C(=O)CCC(=O)Nc1cc(C)on1)C(C(=O)NC1CCCC1)c1ccco1 (stereo not given) | 0.3 | 57.7* | . | 74.7* | 0.4
Cc1cc(N2CCOCC2)nc(NCc2ccccc2)n1 | 0.3 | -2.4 | -9.2 | 73.8* | 1
CCOC(=O)c1c(C)nc2c(c1C)/C(=N/O)CC(C)(C)C2 | 0.4 | 54.1* | -7.3 | 64.0* | 0.5
CCOc1ccc(OCCCCNCCN)cc1 | 0.9 | 4.5 | 0.3 | 5.6 | 1
Cc1cc(NS(=O)(=O)c2ccc(NC(=O)c3cnc4scc(C)n4c3=O)cc2)nc(C)n1 | 1.2 | 23.6 | . | -19.1 | 0.8
CCOc1ccc(NC(=O)c2cccc3c2C(=O)N(CCOC)C3)cc1 | 0.8 | 72.1* | 1.3 | 20.5 | 0.3
COC(=O)c1cccc(NC(=O)Cn2cnc3c2c(=O)n(C)c(=O)n3C)c1 | 0.8 | 60.6* | . | 17.6 | 0.4
COc1cccc(=O)c2c(C)n(-c3cc(C)cc(C)c3)c(C)c12 | 0.2 | 82.4* | 3.8 | 82.3* | 0.2
CCOc1nnc(C)c2c(C)n(-c3cccc(OC)c3)nc12 | 0.9 | -1.4 | 1.6 | 12.6 | 1
Cc1nc(-c2cccc(S(=O)(=O)N3CC(C)CC(C)C3)c2)cs1 (stereo not given) | 1.1 | -7.5 | -8.7 | -7.7 | 1.1
CC(C)C(=O)Nc1ccnc(-c2cccnc2)n1 | 0.2 | 42.1 | -2.7 | 75.9* | 0.6
COC(=O)c1cccc(NC(=O)c2cc3sccc3n2C)c1 | 0.2 | 53.4* | 3.7 | 77.1* | 0.5
Cc1nnc(SCc2ccc(F)cc2)s1 | 0.8 | -23.2 | -0.3 | 23.0 | 1.2
Cc1nn(C)c(Oc2ccc(Cl)cc2)c1C(=O)O | 1 | 17.2 | 0.6 | -3.1 | 0.8
Cc1ccc(C(=O)c2coc3ccc(O)c(CN4CCN(C)CC4)c23)cc1 | 0.2 | -11.3 | 1.2 | 78.5* | 1.1
COc1ccccc1Oc1ccc2c(c1)C(=O)N(c1ccc(Br)c3cccnc13)C2=O | 1 | -20.5 | -1.9 | -4.7 | 1.2
COC(=O)c1ccc(CSc2nc3ccccc3s2)o1 | 0.1 | 42.4 | -0.8 | 94.7* | 0.6
Cc1noc(C)c1COC(=O)CCCOc1ccc(Cl)cc1Cl | 0.2 | 80.3* | -5.2 | 84.3* | 0.2
Cc1cc(C)nc(SCC(=O)c2ccc([N+](=O)[O-])cc2)n1 | 0.1 | 20.5 | 10.1 | 92.2* | 0.8
O=C(Cc1ccc(-n2cccc2)cc1)N1CCN(c2ccccc2F)CC1 | 0.5 | 63.3* | 4.5 | 49.8 | 0.4
